The nature of the assay: NCI Yeast Anticancer Drug Screen. Data for the mgt1 strain (AID 153). Particulars: S. cerevisiae mgt1 mutant growth inhibition, stronger effect = higher value. The protocol: Growth inhibition of yeast strains with defined genetic alterations is measured as a screen for potential anti-cancer activity. Selected strains with alterations in DNA damage repair or cell cycle control were exposed to compounds and growth inhibition was measured relative to vehicle treated controls. The strain used in this assay is mgt1

Each structure is given as a SMILES string. The panel holds about 79,000 compounds, 15% with a hit somewhere; the sample as a whole holds those more often. Unmarked numbers belong to inactive results. Activity calls are given as the source filed them. No stated cut-off is given here; in the data, active means growth inhibition above about 70%; inactive means the rest.

Regarding `Cc1ccc(Nc2nc3c(=O)n(C)c(=O)n(C)c3nc2Nc2ccc(C)cc2)cc1`, the growth inhibition reads like this: (at 1.2 µM) -2%; (at 3.7 µM) -4%; (at 11.0 µM) -4%; (at 33.0 µM) 11%; (at 100.0 µM) -2%.

Turning to `O=[N+]([O-])CC(SCc1ccccc1)c1ccc2c(c1)OCO2` (stereo not given), the growth inhibition by setting is: (at 1.2 µM) 9%; (at 3.7 µM) 3%; (at 11.0 µM) 47%; (at 33.0 µM) 97% (active); (at 100.0 µM) 97% (active).

`NCCNc1ccc(NCCN)c2c1C(=O)c1c(O)ccc(O)c1C2=O`: the growth inhibition is -30% (at 1.2 µM); -21% (at 3.7 µM); -9% (at 11.0 µM); 86% (active) (at 33.0 µM); 66% (at 100.0 µM).

In the case of `CCC(C)COC(=O)c1ccc(N=Cc2ccc(C=Nc3ccc(C(=O)OCC(C)CC)cc3)cc2)cc1` (stereo not given), the growth inhibition reads like this: (at 1.2 µM) 1%; (at 3.7 µM) 1%; (at 11.0 µM) -4%; (at 33.0 µM) -6%; (at 100.0 µM) 6%.

With `O=C1c2ccccc2C(=O)c2cc(CBr)ccc21`, the growth inhibition (at 1.2 µM) is 0%; the growth inhibition (at 3.7 µM) is 2%; the growth inhibition (at 11.0 µM) was 4%; the growth inhibition (at 33.0 µM) was 21%; the growth inhibition (at 100.0 µM) is 68%.

For the compound `CCC(=O)OCCn1c2nc(=O)[nH]c(=O)c-2nc2cc(C)c(C)cc21`, the growth inhibition runs as follows: (at 1.2 µM) -1%; (at 3.7 µM) -8%; (at 11.0 µM) 3%; (at 33.0 µM) 75% (active); (at 100.0 µM) 88% (active).

On to `CC/C(=C(\c1ccccc1)c1ccc(OCCN(C)C)cc1)c1ccccc1`, for which the growth inhibition is 7% (at 1.2 µM); 8% (at 3.7 µM); 94% (active) (at 11.0 µM); 98% (active) (at 33.0 µM); 97% (active) (at 100.0 µM).

Turning to `COP(=O)(OC)/C(=C\C1=CN(C(c2ccccc2)(c2ccccc2)c2ccccc2)CN1)NC=O`, the growth inhibition is, setting by setting: (at 1.2 µM) 6%; (at 3.7 µM) -3%; (at 11.0 µM) 11%; (at 33.0 µM) 67%; (at 100.0 µM) 96% (active).

Source of the values: PubChem BioAssay (NCI).
